Source: PubChem BioAssay (NCATS)
Records with an inconclusive call do not appear. Activity calls are given as the source filed them. Calls come from the whole dose curve; as a rule, active = well fitted curve in the direction sought with a large enough effect; inconclusive = small, poorly fitted or top-dose-only effect, or another doubt; inactive = no such curve, though single readings can be large; an effect the other way counts as inactive or inconclusive.

Key:
[1] = target: Glutathione peroxidase 1 (Homo sapiens) (UniProt P07203); test: Primary qHTS Assay for Inhibitors of Recombinant Selenoprotein Glutathione Peroxidase 1 (GPX1) (AID 1845191); note: nearly all actives have a fitted effect of over 65% in size; for activity, negative = inhibition: % is set by controls: 0 for no effect and ±100 for the full control effect
Chain of Glutathione peroxidase 1 (Homo sapiens) (P07203 whole entry, looked up): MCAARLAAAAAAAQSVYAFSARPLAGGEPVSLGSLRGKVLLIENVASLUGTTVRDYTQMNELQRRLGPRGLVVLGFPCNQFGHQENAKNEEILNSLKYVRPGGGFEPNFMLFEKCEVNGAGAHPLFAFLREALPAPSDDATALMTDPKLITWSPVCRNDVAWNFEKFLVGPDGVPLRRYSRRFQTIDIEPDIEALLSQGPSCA
Outline: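 10 nM GPX1 + cpd, 30 min RT; start w/ 1 mM GSH, 0.5 mM cumene hydroperoxide, 0.5 mM NADPH, 100 nM GR, 0.01% BSA; buffer 50 mM Tris-HCl pH 7.5, 2 mM EDTA, 150 mM NaCl; Fl 340/450, 0 & 15 min.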

[2] = target: Phospholipid hydroperoxide glutathione peroxidase GPX4 (Homo sapiens) (UniProt P36969); test: Primary qHTS Assay for Inhibitors of Recombinant Selenoprotein Glutathione Peroxidase 4 (GPX4) (AID 1845192); note: nearly all actives have a fitted effect of over 65% in size; for activity change, negative = inhibition: series mostly up to about 50 µM; % is set by controls: 0 for no effect and ±100 for the full control effect
Chain of Phospholipid hydroperoxide glutathione peroxidase GPX4 (Homo sapiens) (P36969 whole entry, looked up): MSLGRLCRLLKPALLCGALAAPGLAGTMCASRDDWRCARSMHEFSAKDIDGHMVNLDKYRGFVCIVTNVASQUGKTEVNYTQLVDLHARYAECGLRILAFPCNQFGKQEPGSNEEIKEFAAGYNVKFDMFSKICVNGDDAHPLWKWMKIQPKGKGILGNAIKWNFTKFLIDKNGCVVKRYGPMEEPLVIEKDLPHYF
Outline: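 NADPH consumption, followed by fluorescence at 340/450 nm between 0 and 15 min, reports GPX4 activity via coupled glutathione reductase (100 nM). Enzyme 200 nM was pre-exposed to compound 30 min; 0.5 mM cumene hydroperoxide and 1 mM GSH served as substrates.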

[3] = target: Luciferin 4-monooxygenase (Photinus pyralis) (UniProt P08659); test: Primary firefly luciferase (FLuc) qHTS assay for identification of artifact compounds. (AID 1845220); note: nearly all actives have a fitted effect of over 60% in size;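 for activity change, negative = inhibition: series mostly up to about 54 µM; plate controls were DMSO vehicle for no effect and no enzyme for full effect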
Outline: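 Compounds sat 15 min at room temperature with 10 uM luciferin and 10 uM ATP (pH 7.6 Tris acetate). Firefly luciferase (10 nM final) was then added, and luminescence was read 5 min later. Data normalized to no-enzyme and DMSO controls were Hill-fitted.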

[4] = Primary fluorescence-based thiol-reactive (MSTI) qHTS assay for identification of artifact compounds. (AID 1845221);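 note: series mostly up to about 54 µM; thiol-reactive compounds lower the probe fluorescence signal; nearly all actives have a fitted effect of over 65% in size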
Outline: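 Probe: MSTI 4 uM, PBS pH 7.4, 2% DMSO. Incubation 1 h, RT, light-protected. Readout fluorescence 525/598 nm.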

[5] = tested on: Nanoluciferase (engineered Oplophorus gracilirostris luciferase); test: Primary Nanoluciferase (NLuc) qHTS assay for identification of artifact compounds. (AID 1845222);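 note: series mostly up to about 54 µM; 0% = DMSO and -100% = no enzyme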
Outline: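 Luminescence from secreted NLuc (filtered, 1:55-diluted S16 cell medium) read 5 min after Nano-Glo substrate; compounds preincubated 15 min, RT. Hill fits of inhibition normalized to DMSO and no-enzyme.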

O=C1C(Cc2ccc(O)cc2)N2C(=O)CCN(C(=O)NCc3ccccc3)C2CN1Cc1cccc2ccccc12 (stereo not given)
inactive: Potency [1] | Potency [2] | Potency [3] | Potency [4] | Potency [5]

COC1CCN(C(=O)c2cc(Cc3n[nH]c(=O)c4ccccc34)ccc2F)CC1
inactive: Potency [1] | Potency [2] | Potency [3] | Potency [4] | Potency [5]

O=[N+]([O-])c1cn2c(n1)OC[C@@H](OCc1ccc(-c3ccc(OC(F)(F)F)cc3)nc1)C2
inactive: Potency [1] | Potency [2] | Potency [3] | Potency [4] | Potency [5]

O=C(NCC1(N2CCN(c3ccccc3)CC2)CCOCC1)c1cccnc1Sc1ccccc1
inactive: Potency [1] | Potency [2] | Potency [3] | Potency [4] | Potency [5]

C[C@@H]1C[C@H]2O[C@@]3(O[C@@H]2C(C)(C)O)C(O)[C@@]2(C)C4CCC5C(C)(C)[C@@H](O[C@H]6OC[C@H](O)[C@@H](O)[C@@H]6O)CC[C@@]56C[C@@]46CC[C@]2(C)C13 (stereo not given in full)
inactive: Potency [1] | Potency [2] | Potency [3] | Potency [4] | Potency [5]

C/C=C(/C)C(=O)OC1CC(C)(C)CC2C3=CCC4C5(C)CCC(O[C@@H]6O[C@H](C(=O)O)[C@@H](O)[C@H](O)[C@H]6O[C@@H]6O[C@H](CO)[C@H](O)[C@H](O[C@@H]7OC[C@H](O)[C@H](O)[C@H]7O[C@@H]7O[C@H](CO)[C@@H](O)[C@H](O)[C@H]7O)[C@H]6O)C(C)(C)C5CCC4(C)C3(C)C(O)C(O)C12CO (stereo not given in full)
inactive: activity, negative = inhibition [1] -3.11% [at 9.52 µM] | activity change, negative = inhibition [2] -1.81% [at 9.73 µM] | activity change, negative = inhibition [3] 1.87% [at 11.6 µM] | activity change, negative = thiol reactive [4] 199% [at 11.5 µM] | activity, negative = inhibition [5] 4.03% [at 11.6 µM]

CCN1CCN(Cc2ccc(NC(=O)c3ccc(C)c(Oc4ccnc5[nH]ccc45)c3)cc2C(F)(F)F)CC1
inactive: Potency [1] | Potency [2] | Potency [3] | Potency [4] | Potency [5]

C=C1CC2OC(=O)C(COC)C2C(OC(=O)/C(C)=C\C)CC2(C)OC1=CC2=O (stereo not given)
inactive: Potency [1] | Potency [2] | Potency [3] | Potency [4] | Potency [5]

CC(=O)O[C@H]1C[C@@](O)(C(C)C)[C@@H]2[C@@H](OC(=O)c3ccc(O)cc3)CC(C)=CC[C@@]12C
inactive: Potency [1] | Potency [2] | Potency [3] | Potency [4] | Potency [5]
